The source of these data is PubChem BioAssay AID645 (SRMLSC, 2007).

The whole screen tested about 65,000 compounds, of which about 450 (0.69%) were called active. Shown is part of a subset that was picked to be rich in actives. A number with no mark means an inactive call.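 Rule for the calls: active = HER2 level under 5% of the carrier-only control; inconclusive = no clear call, values can overlap the other calls; inactive = the rest.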

Chain of Receptor tyrosine-protein kinase erbB-2 (Homo sapiens) (P04626 whole entry, looked up): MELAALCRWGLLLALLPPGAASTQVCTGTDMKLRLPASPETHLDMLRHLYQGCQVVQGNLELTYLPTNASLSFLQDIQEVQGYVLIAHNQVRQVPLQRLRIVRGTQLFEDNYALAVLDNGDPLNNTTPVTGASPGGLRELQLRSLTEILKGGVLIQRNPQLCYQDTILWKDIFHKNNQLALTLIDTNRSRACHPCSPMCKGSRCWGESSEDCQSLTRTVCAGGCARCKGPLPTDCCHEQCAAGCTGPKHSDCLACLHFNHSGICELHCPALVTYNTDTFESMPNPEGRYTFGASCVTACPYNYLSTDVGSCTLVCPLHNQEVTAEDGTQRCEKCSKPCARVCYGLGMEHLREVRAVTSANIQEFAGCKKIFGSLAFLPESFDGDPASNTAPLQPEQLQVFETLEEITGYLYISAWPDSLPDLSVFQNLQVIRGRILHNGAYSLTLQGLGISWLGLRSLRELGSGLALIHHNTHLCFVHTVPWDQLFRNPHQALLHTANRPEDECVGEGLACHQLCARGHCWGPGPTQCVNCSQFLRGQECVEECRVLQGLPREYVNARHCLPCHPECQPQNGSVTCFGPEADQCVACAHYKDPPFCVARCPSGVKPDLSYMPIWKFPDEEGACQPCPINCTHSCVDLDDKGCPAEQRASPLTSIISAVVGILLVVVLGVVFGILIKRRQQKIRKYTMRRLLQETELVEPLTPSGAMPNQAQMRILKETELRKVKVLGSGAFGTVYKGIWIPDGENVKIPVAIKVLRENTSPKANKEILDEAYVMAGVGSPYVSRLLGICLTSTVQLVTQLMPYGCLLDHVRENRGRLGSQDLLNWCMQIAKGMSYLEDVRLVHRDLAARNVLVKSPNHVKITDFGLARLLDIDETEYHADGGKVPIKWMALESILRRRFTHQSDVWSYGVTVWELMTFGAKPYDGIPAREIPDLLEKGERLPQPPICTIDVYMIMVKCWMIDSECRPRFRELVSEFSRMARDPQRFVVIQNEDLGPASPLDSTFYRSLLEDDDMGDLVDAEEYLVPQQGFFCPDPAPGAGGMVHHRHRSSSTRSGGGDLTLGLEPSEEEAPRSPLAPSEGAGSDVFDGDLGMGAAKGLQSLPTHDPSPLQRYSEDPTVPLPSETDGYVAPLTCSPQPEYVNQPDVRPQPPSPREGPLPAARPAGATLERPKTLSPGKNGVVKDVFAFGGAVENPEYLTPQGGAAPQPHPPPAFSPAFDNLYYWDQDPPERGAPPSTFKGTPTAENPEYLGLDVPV

This experiment concerns the target Receptor tyrosine-protein kinase erbB-2 (Homo sapiens) (UniProt P04626). Kind of experiment: reducers of endogenous HER2 protein levels – SKBR-3 cells, AlphaScreen, 66K library, primary screen (AID 645).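 Note: 100% = DMSO carrier and 0% = 500 nM PU-H71 HSP90 inhibitor; lower value means stronger loss of Her2 protein.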 Conditions: SKBR-3 HER2 protein level, 18-24 h, at 10 µM, hits give low values.
As to `COc1ccc(-c2nnc(SC(=O)N3c4ccccc4Sc4ccccc43)o2)cc1`, the HER2 level % of control is -15.7% (active).

As for `C=C(C)COc1ccc(-c2n[nH]c(C)c2-c2ccccc2)c(O)c1`, the HER2 level % of control was 68.6%.

`O=C(Nc1cccc(Cl)c1)OCc1ccccn1`: the HER2 level % of control is 91.3%.

For `N#Cc1ccc(CSc2nnc(-c3ccccn3)n2-c2ccc(Cl)cc2)cc1`, the HER2 level % of control was 41.4%.

Turning to `CCCCNC(=O)c1c[nH]c2ccc(S(=O)(=O)Nc3ccc(OCC)cc3)cc2c1=O`, the HER2 level % of control is 54.9%.

Turning to `CC(C)C1C2=C(CC(C)(C)CC2=O)ON1c1ccccc1` (stereo not drawn), the HER2 level % of control is 89.9%.

For `O=c1ccn(Cc2ccccc2Cl)cc1`, the HER2 level % of control was 93.6%.

In the case of `Cc1nc(C)c2c(c1C(F)(F)F)-c1ccccc1C2(F)F`, the HER2 level % of control was 78.7%.

In the case of `Cn1c(SCC(=O)Nc2cccc(O)c2)nnc1-c1ccc(S(=O)(=O)N2CCOCC2)cc1`, the HER2 level % of control was 100%.

As to `COc1ccc(OCC(=O)OCCN(C)C)cc1`, the HER2 level % of control was 117%.

Turning to `COc1ccccc1-n1nnnc1S(=O)(=O)Cc1ccc(Cl)cc1`, the HER2 level % of control was -1.27% (active).

Turning to `O=C(C1CCN(S(=O)(=O)c2cccs2)CC1)N1CCCCCC1`, the HER2 level % of control is 100%.

In the case of `Cc1ccccc1N1CC(c2nc3ccccc3[nH]2)CC1=O` (stereo not drawn), the HER2 level % of control is 99.4%.

Take `CCOC(=O)Cc1c(C)nc2c(C#N)c(C)nn2c1C`: the HER2 level % of control is 92.6%.

As to `COc1ccccc1N1CCN(C(=O)CN(Cc2ccc(Cl)cc2)S(C)(=O)=O)CC1`, the HER2 level % of control was 68.2%.

As to `Clc1cccc(Cl)c1Cn1nnc(-c2cccs2)n1`, the HER2 level % of control is 89.2%.

Consider `CCC(=NC1CC(C)(C)NC(C)(C)C1)C1=C(O)CC(C)(C)CC1=O`, for which the HER2 level % of control was 76%.

As for `CC(=O)Nc1ccc(S(=O)(=O)N2CCCC2C(=O)O)cc1` (stereo not drawn), the HER2 level % of control is 162%.

Take `Cc1ccc(S(=O)(=O)N2CCC(C(=O)N[C@@H](C)C(=O)NCc3ccccc3)CC2)cc1`: the HER2 level % of control was 102%.

Turning to `N#CCCn1cnc2ccccc21`, the HER2 level % of control was 106%.

As to `CCOC(=O)c1c(NC(=O)CCC(=O)NCc2ccco2)sc2c1CCCC2`, the HER2 level % of control is 104%.

`Cc1cc(C)c(C(=O)CN2C(=O)CCC2=O)cc1C`: the HER2 level % of control was 93.5%.

Consider `CCOC(=O)N1CCN(C(=O)CN(c2ccc(C)c(C)c2)S(=O)(=O)c2ccccc2)CC1`, for which the HER2 level % of control was 224%.

Turning to `O=C1c2oc3ccccc3c(=O)c2C(c2cccc(O)c2)N1c1ccccn1` (stereo not drawn), the HER2 level % of control is 95%.

As for `COc1cccc(C(=O)Nc2c3c(nn2-c2cccc(C)c2C)CS(=O)(=O)C3)c1OC`, the HER2 level % of control is 119%.

In the case of `Cc1nnc(SCC(=O)NCc2cccs2)[nH]c1=O`, the HER2 level % of control was 87.7%.

For `O=C(Cn1c(-c2ccccn2)nc2ccccc21)NCCN1CCOCC1`, the HER2 level % of control is 79.8%.

For the compound `CCn1nc(C(=O)OCC(=O)N2c3ccccc3CC2C)c2ccccc2c1=O` (stereo not drawn), the HER2 level % of control is 106%.

Take `COc1ccc(CC(=O)Nc2nc3n(n2)C(c2ccccc2)CC(=O)N3)cc1OC` (stereo not drawn): the HER2 level % of control was 104%.

Turning to `O=C(c1ccco1)N1CCN(C(=O)C2c3ccccc3Oc3ccccc32)CC1`, the HER2 level % of control was 100%.

Consider `Cc1cc(C)c2c(c1)c(C)cc1nnc(SCC(=O)NCc3ccco3)n12`, for which the HER2 level % of control is 104%.

`CCn1cc(C(=O)NCC2CCCO2)c(=O)c2cc(S(=O)(=O)N3CCCCC3)ccc21` (stereo not drawn): the HER2 level % of control is 108%.

Consider `COc1ccc(NC(C)=O)cc1NC(=O)CN1CCN(C2c3ccccc3-c3ccccc32)CC1`, for which the HER2 level % of control is 71.4%.

For the compound `CCN1C(=O)/C(=C2\SC(N3CCCCC3)=NC2=O)c2ccccc21`, the HER2 level % of control was 121%.

On to `COc1cc(Br)cc(/C=N/c2ncn[nH]2)c1O`, for which the HER2 level % of control is 92.3%.

For the compound `Cc1sc2c(c1C)c(=O)n(-c1ccccc1)c1nncn21`, the HER2 level % of control was 86.7%.

`CCCCN(CC)CCCNC(=O)CS(=O)(=O)Cc1nc(-c2cccc(OC)c2)oc1C`: the HER2 level % of control was 80.5%.

In the case of `COC(=O)C1C(=O)c2c([nH]c(C(=O)OCCSC)c2C)CC1C` (stereo not drawn), the HER2 level % of control was 99.8%.

Consider `O=C(O)CN(Cc1ccco1)S(=O)(=O)c1ccccc1`, for which the HER2 level % of control was 110%.

With `CC(=O)NC1=NC(=O)CS1`, the HER2 level % of control was 76.7%.

Consider `CCCCc1nccn1CCn1ccnc1CCCC`, for which the HER2 level % of control was 106%.

For `CC(C)c1ccc(OCC(O)Cn2cnc3ccccc32)cc1` (stereo not drawn), the HER2 level % of control was 83.1%.

As for `CCOP1(=O)C=C(C(C)(C)C)OC1c1ccc(F)cc1` (stereo not drawn), the HER2 level % of control was -28.1% (active).

In the case of `CCCC(C)n1[nH]c(=O)c2c(C)cc(C)nc21` (stereo not drawn), the HER2 level % of control is 90.1%.

Regarding `S=C1SCN(CCN2CCOCC2)CN1Cc1ccccc1`, the HER2 level % of control is 3.88% (active).

In the case of `CC(C)(C)NC(=O)Cn1nnc(-c2ccccc2Cl)n1`, the HER2 level % of control was 75.9%.

Turning to `CCCCn1c(SCC(=O)NCC2CCCO2)nc2ccc(N3CCOCC3)cc2c1=O` (stereo not drawn), the HER2 level % of control was 92.5%.

Turning to `O=C(NCc1ccco1)C1CCCN(S(=O)(=O)c2cnc[nH]2)C1` (stereo not drawn), the HER2 level % of control is 105%.
